Shown are actives, neighbours in structure and some others; about 19% of the full set was active somewhere.
IL-1B inflam inh = inhibitors of inflammasome signaling (IL-1 beta secretion); AID 743279; activity change, % at 57.5 µM; actives 4.7% (n = 360,000); THP-1 LPS/ATP IL-1B secretion, AlphaLISA, 16 h; hits give low values; in the data active = activity change below about -50%; inconclusive = mostly about -30% to -49%
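Secreted IL-1B measured by AlphaLISA bead assay after 16 h compound exposure of THP-1 cells; compounds (final up to 57.5 uM) added 1 h before LPS (250 ng/mL) and ATP (1.25 mM) stimulation; lower signal means less secretion.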
HT1080 IDH1KD tx = HT-1080 IDH1 knockdown cell toxicity (counter line); HT-1080 IDH1 knockdown viability, ATP luminescence, 48 h; actives 2% (n = 360,000); Potency, µM (series often up to 46.1 µM), inactives show at the top dose activity, negative = toxicity, hits mostly cytotoxic;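 note: potency is the fitted concentration of half-maximal effect; 0% = DMSO wells and -100% = cell-free medium wells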
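Luminescent ATP read-out (CellTiter-Glo, 10 min at room temperature) after 48 h compound exposure at 37 °C gave viability of IDH1-knockdown HT-1080 cells. Activity was normalised to DMSO and cell-free wells, then fitted as concentration-response curves.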
TDP1 cell CPT = DT40-hTDP1 cell growth loss with CPT. chicken DT40 Tdp1-/-;hTDP1 cells + 20 nM CPT, ATP luminescence, 48 h. Potency, µM (top dose mostly 46.2 µM), inactives show top-dose activity change, negative = growth inhibition, usual class: inhibitors. actives 12% (n = 420,000); note: potency is the fitted concentration of half-maximal effect; nearly all actives have a fitted effect of over 55% in size
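Cell growth measured by CellTiter-Glo luminescence after a minimum 48 h, 37 C compound exposure with 20 nM CPT in Tdp1-knockout DT40 cells stably expressing hTDP1, seeded 400/well; qHTS titration format.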
HT1080-NT tox = kills 2HG-producing HT-1080-NT fibrosarcoma cells; HT-1080-NT fibrosarcoma viability, CellTiter-Glo ATP luminescence, 48 h; Potency, µM (highest dose often 46.1 µM), inactives show at the highest dose activity, negative = less viability, usual class: cytotoxic; actives 1.6% (n = 360,000);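 note: NT is the 2HG producing partner of a matched IDH1 knockdown line; potency is the fitted concentration of half-maximal effect; 0% = DMSO-treated cells and -100% = media-only wells without cells; nearly all actives have a fitted effect of over 55% in size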
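Read-out is CellTiter-Glo luminescence after 10 minutes at room temperature, following 48 hours' compound treatment of HT-1080-NT cells (750 cells/well, RPMI, 5% FBS, 37 degrees C).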
DT40 TDP1 no CPT = qHTS for Inhibitors of human tyrosyl-DNA phosphodiesterase 1 (TDP1): qHTS in cells in absence of CPT; DT40 Tdp1-/- hTDP1 cells, no CPT, ATP luminescence, 48 h; Potency, µM (series often up to 46.2 µM), inactives show top-dose activity change, negative = growth inhibition, hits mostly inhibitors; actives 15% (n = 420,000); AID 686978, 2013; note: potency is the fitted concentration of half-maximal effect; nearly all actives have a fitted effect of over 55% in size
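DT40 Tdp1-/-;hTDP1 cells, no CPT (DMSO vehicle only), 400 cells/well; compounds pin-transferred; ≥48 hr, 37 °C; CellTiter-Glo 30 min RT dark, luminescence read.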
* hit, by the source's call; ? = inconclusive; nt = no result shown; [ ] = another dose, or the depositor's remark. Unless noted, calls come from the whole dose curve; as a rule, active = well fitted curve in the direction sought with a large enough effect; inconclusive = small, poorly fitted or top-dose-only effect, or another doubt; inactive = no such curve, though single readings can be large; an effect the other way counts as inactive or inconclusive. Unless noted, % is set by controls: 0 for no effect and ±100 for the full control effect.

SMILES | IL-1B inflam inh | HT1080 IDH1KD tx | TDP1 cell CPT | HT1080-NT tox | DT40 TDP1 no CPT
Cc1ccc(OCCNS(=O)(=O)c2ccc(Cl)cc2)cc1 | -16 | 3% | -30% | ? | -5%
Cc1ccc(-n2c(O)c(C=Nc3cc(C)on3)c3ccccc3c2=O)c(C)c1 | -15 | -11% | 1.6µM* | -13% | 4.6µM*
CN(Cc1ccccc1)C(=O)c1ccc(NC(=O)Cc2cccc(NC(=O)C3CCN(C(=O)C4CC4)CC3)c2)cc1 | -19 | -3% | -24% | -4% | -9%
FC(F)(F)c1cccc(CN2CCC(c3cc(-c4cccs4)n[nH]3)CC2)c1 | -217* | 5.2µM* | 8.2µM* | 7.3µM* | 21µM*
C#CCN(C[C@@H]1[C@@H](OC(=O)NC2CCCC2)[C@@H](OC(=O)NC2CCCC2)CN(C(=O)OC(C)C)N1C(=O)OC(C)C)S(=O)(=O)c1ccc(C)cc1 | -20 | -20% | ? | -8% | 21µM*
COc1ccc(-n2nc(C(=O)NCC(=O)N3CCN(C)CC3)c3ccccc3c2=O)cc1 | -14 | -6% | 5% | -3% | -10%
C/C(=N\NC(=O)c1cccs1)c1ccncc1 | 10 | -2% | 0% | 5% | 14%
CCN(CC)S(=O)(=O)c1cccc(C(=O)NC(C(=O)Nc2nnc(C)s2)C(C)C)c1 (stereo not drawn) | 6 | 3% | ? | 7% | ?
O=C(OCc1ccccc1)c1cnc(Cl)c(Cl)c1 | -4 | 7% | -1% | 0% | 0%
Cn1cnc([N+](=O)[O-])c1Oc1ccccc1 | ? | -15% | 18µM* | -12% | ?
CCCCCC(=O)N/N=C/c1ccccc1[N+](=O)[O-] | -3 | 1% | -5% | 6% | -25%
CCCCc1c(-c2ccccc2OC)ncn1CCc1ccccc1OC | -100* | 13µM* | 12µM* | 18µM* | 8.2µM*
CCOC(=O)Cc1nnc2c(Nc3ccc(Cl)cc3)nc3nonc3n12 | 25 | 9.2µM* | ? | ? | ?
N#Cc1cnn(-c2ccc([N+](=O)[O-])cc2[N+](=O)[O-])c1N | 34 | -29% | 13µM* | -2% | 18µM*
COc1cc(OC)c2c(C)c(CC(=O)NCCc3ccccc3OC)c(=O)oc2c1 | nt | nt | 6% | nt | 0%
CCCCNC(=O)c1c(CSc2ccccc2)noc1C(=O)NCc1ccccc1 | 7 | 5% | ? | 3% | ?
Cc1nn2c(nc(N3CCCCC3)c3ccccc32)c1C=O | -74* | -25% | -6% | ? | ?
COc1cc(OC)cc(C(=O)OCC(=O)NCc2ccco2)c1 | 0 | -2% | -13% | -5%[9.24 µM] | 14%
CC1(C(=O)Nc2ccc3c(c2)OCO3)CCN1C(=O)c1ccco1 (stereo not drawn) | -9 | 7% | -16% | 13% | -16%
CN(C)c1ccc(CNC(=O)C2CCN(Cc3cc4ccccc4n3Cc3ccccc3)CC2)cc1 | nt | nt | 16µM* | nt | 13µM*
COC(=O)[C@@]12CCCCN1[C@H](c1ccc(-c3ccc4c(c3)OCO4)c(OC)c1)[C@@H]1C(=O)N(C)C(=O)[C@@H]12 | 4 | 1% | ? | -17% | ?
CC(NC(=O)c1ccccc1)C(c1cccs1)N1CCOCC1 (stereo not drawn) | 1 | 10% | -1% | 8% | 2%
Cc1nn(C)c2c1c(C(F)(F)F)cc(=O)n2C(C)C(=O)NCc1ccccc1Cl (stereo not drawn) | nt | nt | -15% | nt | -5%
COc1ccc2oc(=O)c(-c3nnc(NCc4ccco4)s3)cc2c1 | -27 | ? | 5.8µM* | -21% | 3.7µM*
CCCN(CCC)C(=O)c1cc([N+](=O)[O-])cc2c1-c1ccc([N+](=O)[O-])cc1C2=C(C#N)C#N | 0 | 8% | 5.2µM* | 16% | 2.9µM*

Compound activity as filed in PubChem.
